High-throughput results as filed in PubChem BioAssay.
An excerpt weighted towards active compounds, which were near 2.4% of everything screened.
D2 PAM-1 – HTS Assay for Positive Allosteric Modulators of the Human D2 Dopamine Receptor: Primary Screen for Potentiators; D(2) dopamine receptor (Homo sapiens), P14416; HEK293 T-REx D2, calcium flux, EC20 dopamine potentiation; potentiation, % at 10 µM; 340,000 tested, 0.34% active; AID 485347, 2010;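 active means potentiation over 3 SD above the plate norm, cut at about 30% in these data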
Target sequence (P14416 whole entry, looked up): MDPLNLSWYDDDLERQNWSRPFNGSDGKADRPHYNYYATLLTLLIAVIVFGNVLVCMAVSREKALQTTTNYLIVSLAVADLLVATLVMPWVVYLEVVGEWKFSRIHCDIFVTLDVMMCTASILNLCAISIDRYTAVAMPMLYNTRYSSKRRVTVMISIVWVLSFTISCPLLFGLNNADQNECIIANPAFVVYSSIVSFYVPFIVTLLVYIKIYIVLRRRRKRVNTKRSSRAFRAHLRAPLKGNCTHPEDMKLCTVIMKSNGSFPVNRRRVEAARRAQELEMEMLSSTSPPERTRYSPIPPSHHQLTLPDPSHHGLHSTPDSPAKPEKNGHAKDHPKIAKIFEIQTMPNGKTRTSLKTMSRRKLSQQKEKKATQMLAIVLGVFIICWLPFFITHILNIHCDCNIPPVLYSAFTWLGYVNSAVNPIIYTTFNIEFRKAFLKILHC
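Tetracycline-induced HEK293 T-REx cells force-coupled to calcium signalling expressed D2; compounds were pin-added after a 10 s baseline, read kinetically 180 s, then an EC20 dopamine challenge followed with a further 180 s calcium read.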
D2 ag-1 – HTS Assay for Allosteric Agonists of the Human D2 Dopamine Receptor: Primary Screen for Agonists. HEK293 T-REx D2 cells, calcium flux agonist mode. AID 485358, 2010. activation, % at 2 µM. 340,000 tested, 0.53% active;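 active means activation over 3 SD above normal in the single-dose calcium agonist read, cut at about 30% in these data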
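Calcium-flux readout, 1 cycle/sec over 180 s following compound pin transfer, in inducible HEK293 Trex D2 cells (force-coupled); dopamine controls included. Positive calcium responses during this window marked compounds as potential agonists.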
D2 ag-2 – Beta-Arrestin HTS for Positive Allosteric Modulators of the Human D2 Dopamine Receptor: Agonists; DiscoveRx PathHunter D2 beta-arrestin, luminescence, 90 min; 100% = 57 uM dopamine signal; AID 624465, 2012; activation, % (test concentration not listed); 360,000 tested, 0.084% active; D(2) dopamine receptor (Homo sapiens), P14416; in the data active means activation above about 40%; inconclusive means between about 15% and that limit
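DiscoveRx PathHunter D2 beta-arrestin cells (2,100/well) attached overnight, then compound-stimulated 90 min at 37 C in HBSS/10 mM HEPES/0.1% Tween-20 buffer; beta-galactosidase complementation read by luminescence after 1 h at ambient temperature. Dopamine 57 uM final (EC100) as control.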
D2 antagonist – HTS Assay for Allosteric Antagonists of the Human D2 Dopamine Receptor: Primary Screen for Antagonists; D(2) dopamine receptor (Homo sapiens), P14416; HEK293 TREx D2 cells, calcium flux, dopamine EC80; inhibition, % at 10 µM; 340,000 tested, 2% active; AID 485344, 2010; in the data active means inhibition above about 30%; inactive means below that, where a call was filed
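Read-out: kinetic calcium fluorescence (1 cycle/s) in inducible HEK293 T-REx D2 cells after an EC80 dopamine addition that followed 180 s compound preincubation. Loss of the dopamine response indicates antagonism.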
D2 PAM-2 – Beta-Arrestin HTS for Positive Allosteric Modulators of the Human D2 Dopamine Receptor: Potentiators. AID 624464, 2012. potentiation, % (no concentration beside the values). 360,000 tested, 0.23% active. D(2) dopamine receptor (Homo sapiens), P14416. DiscoveRx D2 beta-arrestin cells, luminescence, 90 min; 100% = 57 uM dopamine signal; in the data active means potentiation above about 50%; inconclusive means mostly about 30% to 49%
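D2 cells co-treated with compound plus 50 nM dopamine (EC20) for 90 min at 37 deg C to detect potentiation. Beta-arrestin recruitment was read as enzyme-fragment luminescence after 1 h at ambient temperature. Full response was set by 57 uM dopamine.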
Large screens that a line does not name were inactive.

COc1ccc(-n2c(=O)c3ccc(C(=O)NCc4ccc(C)cc4)cc3n(Cc3ccc(Cl)cc3)c2=O)cc1	none (no result: D2 ag-2, D2 antagonist, D2 PAM-2)
O=C(CSCc1ccco1)N1CCc2ccccc21	none
Cc1cc(=O)oc2cc(OCC(O)CN3CCN(c4ccc(F)cc4)CC3)ccc12 (centres undefined)	D2 ag-1 73, D2 ag-2 inconclusive, D2 antagonist 76
O=C(Cc1ccccc1)N[C@@H](Cc1ccc(O)cc1)C(=O)O	D2 antagonist 36 (no result: D2 ag-2, D2 PAM-2)
Cc1ccc(Cn2c(=O)n(-c3cccc(C(F)(F)F)c3)c(=O)c3c(C)c(C)sc32)c(C)c1	none (no result: D2 ag-1, D2 ag-2, D2 antagonist, D2 PAM-2)
CN1CCCN(C(c2ccccc2)c2ccc(Cl)cc2)CC1 (centres undefined)	D2 antagonist 81.7
COc1ccccc1-c1nnc(SCCOc2ccccc2C)o1	none (no result: D2 ag-2, D2 antagonist, D2 PAM-2)
O=C(CC1S/C(=N/N=C/c2cccs2)NC1=O)Nc1ccc(Cl)cc1 (centres undefined)	D2 antagonist 44
CC1CCN(Cc2c(C#N)c3ccccc3n2C)CC1	D2 antagonist 74
CCCN(C#N)c1nc(NCC)nc(NC(C)C)n1	none
COC(=O)C1=CO[C@@H](O[C@@H]2O[C@H](CO)[C@@H](O)[C@H](O)[C@H]2O)C2C(CO)=CCC12 (some centres undefined)	none (no result: D2 PAM-1, D2 ag-1, D2 antagonist)
O=C(c1cnc(N2CCCCC2)c2ccccc12)N1CCN(c2cccc(Cl)c2)CC1	none (no result: D2 ag-2, D2 antagonist, D2 PAM-2)
O=C(CCN1CCN(c2ccccc2)CC1)c1ccc(Br)cc1	none
CN1CCC(=C2c3ccccc3CCc3sccc32)CC1	D2 antagonist 86
Nc1nc2c(s1)CCCCCCCCCC2	none
CCOc1ccc(NC(=O)Cn2cnc3sc(C)c(S(=O)(=O)N4CCN(c5ccccc5OC)CC4)c3c2=O)cc1	none (no result: D2 ag-2, D2 antagonist, D2 PAM-2)
O=S1(=O)c2ccccc2N(Cc2cccc(F)c2)c2ccccc21	none (no result: D2 ag-2, D2 antagonist, D2 PAM-2)
COP(=O)(/C=C/c1ccccc1)C(O)c1ccc(F)cc1 (centres undefined)	D2 antagonist 45
CN(CCNC(=O)c1cn(C)c2ccc(S(=O)(=O)N(C)C)cc2c1=O)CCc1ccccc1	D2 antagonist 45
Cc1ccc(S(=O)(=O)NCCSc2ncccn2)cc1	D2 antagonist 86.4
Cc1ccc(C)c(OCCC(=O)NNC(=O)c2ccncc2)c1	D2 antagonist 43
Cc1ccc(C(C)C)cc1NC(=O)Nc1ccc([N+](=O)[O-])cc1	D2 antagonist 37.4
COc1ccccc1C(=O)Oc1cc(N)n(S(=O)(=O)c2ccc(C)cc2)n1	none
O=[N+]([O-])c1cc(-c2nnc(C34CC5CC(CC(C5)C3)C4)o2)cc([N+](=O)[O-])c1	D2 ag-2 inconclusive, D2 PAM-2 145.1
COc1cccc(Nc2nc(CC(C)=O)ns2)c1	D2 antagonist 32.8
Cc1cc(=O)nc2c3ccccc3n(C(C)C(=O)Nc3cc(F)ccc3F)n12 (centres undefined)	none (no result: D2 PAM-1, D2 ag-1, D2 antagonist)
CCOc1ccc(C(=O)Nc2ccc3oc(-c4ccc5ccccc5c4)nc3c2)cc1	none (no result: D2 ag-2, D2 antagonist, D2 PAM-2)
COc1ccc(S(=O)(=O)/C(C#N)=C/Nc2ccccc2F)cc1	D2 antagonist 40
Cc1cc(C(=O)N/N=C/c2cn[nH]c2-c2ccccc2)cs1	D2 antagonist 30
Cn1c(Cl)c(/C=N/OC(=O)c2ccc(Cl)cc2)c2ccccc21	D2 antagonist 56
COc1ccc2c(c1)CC(C(=O)NCCN1CCN(c3cccc(Cl)c3)CC1)CO2 (centres undefined)	none (no result: D2 ag-2, D2 antagonist, D2 PAM-2)
Cc1ccc(C(=O)O/N=C/c2c(Cl)n(C)c3ccccc23)cc1	none
COc1ccc2c(c1)sc1ncc(C(=O)NCc3ccc(Cl)cc3)c(=O)n12	none (no result: D2 ag-2, D2 antagonist, D2 PAM-2)
O=C(NNC(=O)c1cccc2ccccc12)c1ccc(Br)cc1	none (no result: D2 PAM-1, D2 ag-1, D2 antagonist)
Cc1ccc(CNc2ccc(N3CCOCC3)cc2)s1	none
O=C(CN1C(=O)CCC1=O)NCC12CC3CC(CC(C3)C1)C2	D2 PAM-1 38
Cc1cccc(SC2CCN(Cc3nc(CC4CC4)no3)CC2)c1	none
CCN(CC)CCCNc1nc2ccccc2c2[nH]c3ccc(OC)cc3c12	none (no result: D2 PAM-1, D2 ag-1, D2 antagonist)
CC(=O)Nc1cncc(-c2ccccc2F)n1	none (no result: D2 PAM-1, D2 ag-1, D2 antagonist)
COc1ccc(CN2C3CCCC2CC(NC(=O)Nc2ccccc2)C3)cc1 (centres undefined)	D2 antagonist 80.2
CCn1cc(S(=O)(=O)c2ccc(OC)cc2)c(=O)c2cc(F)c(N3CCC(C)CC3)cc21	none (no result: D2 ag-2, D2 antagonist, D2 PAM-2)
COc1ccc(CN2CCNC(=O)C2CC(=O)NC2CCCC2)c(OC)c1 (centres undefined)	D2 PAM-1 106.8
NC(=O)c1noc(C(=O)N(CC(=O)NC2CCCC2)Cc2ccc3c(c2)OCO3)c1N	D2 antagonist 36.7
CN(C)c1ccc(/C=C/C(=O)c2ccc(O)cc2)cc1	none (no result: D2 PAM-1, D2 ag-1, D2 antagonist)
CN(c1ccccc1)S(=O)(=O)c1cccc(NC(=O)CC(C)(C)C)c1	none
COc1ccc(Cl)cc1NC(=O)Cn1ccn(Cc2ccc(C)cc2)c(=O)c1=O	none (no result: D2 ag-2, D2 antagonist, D2 PAM-2)
Clc1ccc(OCCSc2nnnn2C2CCCCC2)cc1	D2 antagonist 34
CN1CCCN(Cc2ccc(Cl)cc2Cl)CC1	D2 antagonist 35
CNCc1c(OCc2ccccc2)ccc2ccccc12	D2 antagonist 79.2
O=C1c2cccc3cccc(c23)C(=O)N1c1ccc(O)cc1	none
COc1ccc(OC)c(NC(=O)Cn2cc(C(=O)c3cccs3)c3ccccc32)c1	none (no result: D2 ag-2, D2 antagonist, D2 PAM-2)
CC(=O)[C@@H]1[C@@H](C(=O)c2ccccc2)[C@]2(C(=O)Nc3ccccc32)[C@H]2C=Cc3cc(F)ccc3N12	none
Cn1ccc2cc(S(=O)(=O)N3CCCN(C(=O)Nc4ccccc4Br)CC3)ccc21	none (no result: D2 ag-2, D2 antagonist, D2 PAM-2)
COc1ccc(COc2ccsc2C(=O)Nc2ccc(Cl)cc2)cc1	D2 antagonist 40
CC1(C)CC(=O)c2sc(NS(=O)(=O)Cc3ccccc3)nc2C1	D2 PAM-1 34
COC(=O)C1=CN(CC2CCCO2)C=C(C(=O)OC)C1c1cccc(O)c1 (centres undefined)	none
CC(CN(C)C)CN1c2ccccc2Sc2ccccc21 (centres undefined)	D2 antagonist 76
Cc1csc(NC(=O)C2CC(=O)N(c3ccc(C)c(C)c3)C2)n1 (centres undefined)	D2 antagonist 50.8
COc1ccc(-n2c(=O)c3ccccc3n(Cc3ccccc3C)c2=O)c(OC)c1	none (no result: D2 ag-2, D2 antagonist, D2 PAM-2)
CCN(C(=O)c1cc(S(=O)(=O)N2CCc3ccccc32)cn1C)c1cccc(C)c1	none (no result: D2 ag-2, D2 antagonist, D2 PAM-2)
Cc1nc2ccc(NC(=O)c3ccc([N+](=O)[O-])cc3[N+](=O)[O-])cc2s1	D2 ag-2 inconclusive, D2 PAM-2 51.6
